According to the supplement of paper PMC11732987, “Enantioselective OTUD7B fragment discovery through chemoproteomics screening and high-throughput optimisation” (Communications Chemistry, 2025):

Legend:
Experiment in all cases: log2 ratio of Biotin-Ahx-Ub-VS probe labelling (fragment/DMSO); higher = less target engagement (more negative = stronger competition), active = hit call of the paper (q ≤ 0.05, log2 ratio ≤ -1)
Conditions in all cases: compound concentration: 200 uM; treatment time: 3 h
USP34 = USP34 (UniProt Q70CQ2)
In short: (§1)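 HEK293T lysate in Tris/CHAPS/IGEPAL buffer with protease inhibitors (495 µg per sample) was given fragment at 200 µM or vehicle for 3 h, in triplicate. It then received Biotin-Ahx-Ub-VS at 0.5 µM final for 1 h. Labelled DUBs were NeutrAvidin-enriched, digested with LysC and trypsin, and run by diaPASEF LC-MS/MS. Values are average log2 fragment/vehicle ratios by unpaired t-test on global-median-normalised Spectronaut quantities of proteins with ≥2 unique peptides.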

USP36 = target: T1, USP36 (UniProt Q9P275)
T1 sequence (whole entry): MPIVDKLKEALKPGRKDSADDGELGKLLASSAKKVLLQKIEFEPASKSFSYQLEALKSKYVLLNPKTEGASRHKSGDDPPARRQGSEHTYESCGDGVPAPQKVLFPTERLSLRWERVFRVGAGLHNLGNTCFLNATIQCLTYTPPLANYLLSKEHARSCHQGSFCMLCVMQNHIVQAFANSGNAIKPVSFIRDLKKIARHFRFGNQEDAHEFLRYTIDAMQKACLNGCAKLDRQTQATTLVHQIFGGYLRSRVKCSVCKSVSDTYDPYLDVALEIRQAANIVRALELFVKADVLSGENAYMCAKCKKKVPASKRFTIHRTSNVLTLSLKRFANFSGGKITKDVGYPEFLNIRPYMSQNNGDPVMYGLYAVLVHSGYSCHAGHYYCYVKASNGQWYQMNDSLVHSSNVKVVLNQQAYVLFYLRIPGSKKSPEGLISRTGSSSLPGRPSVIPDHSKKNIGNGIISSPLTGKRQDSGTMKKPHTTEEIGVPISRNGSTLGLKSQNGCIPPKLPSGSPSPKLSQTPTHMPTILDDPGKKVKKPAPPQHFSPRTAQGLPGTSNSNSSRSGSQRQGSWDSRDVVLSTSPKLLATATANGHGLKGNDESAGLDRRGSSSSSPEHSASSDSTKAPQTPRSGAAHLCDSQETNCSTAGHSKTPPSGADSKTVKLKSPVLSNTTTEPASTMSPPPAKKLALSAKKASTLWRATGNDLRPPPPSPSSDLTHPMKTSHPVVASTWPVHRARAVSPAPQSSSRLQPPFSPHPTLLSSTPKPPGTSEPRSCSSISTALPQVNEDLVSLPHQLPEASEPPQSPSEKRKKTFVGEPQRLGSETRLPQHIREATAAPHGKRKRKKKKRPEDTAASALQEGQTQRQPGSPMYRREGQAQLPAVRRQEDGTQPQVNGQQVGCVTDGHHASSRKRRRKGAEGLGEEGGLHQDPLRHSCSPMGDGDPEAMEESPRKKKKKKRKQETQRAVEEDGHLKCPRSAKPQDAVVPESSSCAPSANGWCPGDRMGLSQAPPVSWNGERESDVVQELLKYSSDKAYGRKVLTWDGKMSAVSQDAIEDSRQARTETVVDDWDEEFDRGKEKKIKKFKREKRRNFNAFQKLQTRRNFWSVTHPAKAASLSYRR
In short: as §1

USP38 = target: T2, USP38 (UniProt Q8NB14)
T2 sequence (whole entry): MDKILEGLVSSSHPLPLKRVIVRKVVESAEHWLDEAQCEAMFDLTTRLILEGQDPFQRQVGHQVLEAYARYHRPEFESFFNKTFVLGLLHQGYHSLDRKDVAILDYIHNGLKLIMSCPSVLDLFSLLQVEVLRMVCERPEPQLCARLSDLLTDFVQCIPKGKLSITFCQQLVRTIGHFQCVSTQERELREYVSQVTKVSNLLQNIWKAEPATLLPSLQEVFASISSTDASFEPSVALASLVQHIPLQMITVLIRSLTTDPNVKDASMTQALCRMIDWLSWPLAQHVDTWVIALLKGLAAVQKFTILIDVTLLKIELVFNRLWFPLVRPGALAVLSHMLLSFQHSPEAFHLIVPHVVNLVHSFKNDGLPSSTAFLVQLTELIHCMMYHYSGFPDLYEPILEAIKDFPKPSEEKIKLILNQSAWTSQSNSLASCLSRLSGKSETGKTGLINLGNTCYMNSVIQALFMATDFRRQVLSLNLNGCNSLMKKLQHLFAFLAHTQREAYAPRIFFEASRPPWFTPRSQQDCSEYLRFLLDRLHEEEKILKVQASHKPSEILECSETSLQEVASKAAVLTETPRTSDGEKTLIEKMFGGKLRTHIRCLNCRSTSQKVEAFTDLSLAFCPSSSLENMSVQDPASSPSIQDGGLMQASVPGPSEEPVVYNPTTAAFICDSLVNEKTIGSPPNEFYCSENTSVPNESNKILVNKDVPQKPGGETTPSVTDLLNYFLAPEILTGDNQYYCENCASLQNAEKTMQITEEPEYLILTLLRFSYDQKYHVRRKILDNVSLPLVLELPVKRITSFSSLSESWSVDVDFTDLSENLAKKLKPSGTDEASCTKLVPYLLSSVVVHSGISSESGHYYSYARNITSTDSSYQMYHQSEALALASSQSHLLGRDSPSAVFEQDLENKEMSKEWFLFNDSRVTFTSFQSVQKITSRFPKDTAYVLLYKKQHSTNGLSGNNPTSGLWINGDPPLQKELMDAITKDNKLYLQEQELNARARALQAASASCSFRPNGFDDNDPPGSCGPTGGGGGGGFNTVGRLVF
In short: as §1

USP39 = target: T3, USP39 (UniProt Q53GS9)
T3 sequence (whole entry): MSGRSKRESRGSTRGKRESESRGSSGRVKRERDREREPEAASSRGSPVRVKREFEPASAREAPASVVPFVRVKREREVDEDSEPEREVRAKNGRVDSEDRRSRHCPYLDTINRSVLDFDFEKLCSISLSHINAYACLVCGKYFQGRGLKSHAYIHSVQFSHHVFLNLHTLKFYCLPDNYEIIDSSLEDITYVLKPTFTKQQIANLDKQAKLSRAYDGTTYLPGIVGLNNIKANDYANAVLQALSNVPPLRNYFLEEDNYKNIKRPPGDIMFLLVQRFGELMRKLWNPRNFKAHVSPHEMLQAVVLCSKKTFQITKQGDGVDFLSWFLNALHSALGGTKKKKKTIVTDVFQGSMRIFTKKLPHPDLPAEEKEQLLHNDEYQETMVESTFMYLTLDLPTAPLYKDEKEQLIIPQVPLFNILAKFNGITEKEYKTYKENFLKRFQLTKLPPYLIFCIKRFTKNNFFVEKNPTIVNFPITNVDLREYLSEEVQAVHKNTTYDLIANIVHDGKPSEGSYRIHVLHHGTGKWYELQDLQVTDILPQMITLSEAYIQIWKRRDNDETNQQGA
In short: as §1

USP4 = target: T4, USP4 (UniProt Q13107)
T4 sequence (whole entry): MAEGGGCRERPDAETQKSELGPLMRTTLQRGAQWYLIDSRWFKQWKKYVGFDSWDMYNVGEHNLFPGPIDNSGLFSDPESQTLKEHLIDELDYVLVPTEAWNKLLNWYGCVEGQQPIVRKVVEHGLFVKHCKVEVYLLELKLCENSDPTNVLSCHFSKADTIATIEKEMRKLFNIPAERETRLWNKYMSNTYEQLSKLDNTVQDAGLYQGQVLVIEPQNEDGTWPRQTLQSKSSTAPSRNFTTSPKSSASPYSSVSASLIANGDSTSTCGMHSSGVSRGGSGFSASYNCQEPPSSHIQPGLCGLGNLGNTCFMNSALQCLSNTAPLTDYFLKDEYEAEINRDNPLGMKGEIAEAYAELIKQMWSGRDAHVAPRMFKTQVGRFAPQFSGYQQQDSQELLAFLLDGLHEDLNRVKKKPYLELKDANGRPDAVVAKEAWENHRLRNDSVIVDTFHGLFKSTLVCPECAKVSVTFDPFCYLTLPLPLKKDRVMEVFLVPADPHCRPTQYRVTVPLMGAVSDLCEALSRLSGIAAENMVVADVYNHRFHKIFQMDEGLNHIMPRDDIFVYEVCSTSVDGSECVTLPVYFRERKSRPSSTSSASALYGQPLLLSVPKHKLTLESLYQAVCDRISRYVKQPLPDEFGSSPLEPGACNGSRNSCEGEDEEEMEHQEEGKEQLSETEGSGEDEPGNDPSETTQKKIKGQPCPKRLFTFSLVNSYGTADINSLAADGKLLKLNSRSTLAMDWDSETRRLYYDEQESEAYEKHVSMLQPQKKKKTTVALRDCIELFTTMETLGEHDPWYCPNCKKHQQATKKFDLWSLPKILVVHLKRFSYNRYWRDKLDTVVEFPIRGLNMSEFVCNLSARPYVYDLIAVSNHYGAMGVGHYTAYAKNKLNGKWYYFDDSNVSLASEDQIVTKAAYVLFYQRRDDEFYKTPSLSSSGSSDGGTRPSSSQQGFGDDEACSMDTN
In short: as §1

Measured: log2 ratio of Biotin-Ahx-Ub-VS probe labelling

Sequence of USP34 (Q70CQ2 whole entry, the tested form may be a part): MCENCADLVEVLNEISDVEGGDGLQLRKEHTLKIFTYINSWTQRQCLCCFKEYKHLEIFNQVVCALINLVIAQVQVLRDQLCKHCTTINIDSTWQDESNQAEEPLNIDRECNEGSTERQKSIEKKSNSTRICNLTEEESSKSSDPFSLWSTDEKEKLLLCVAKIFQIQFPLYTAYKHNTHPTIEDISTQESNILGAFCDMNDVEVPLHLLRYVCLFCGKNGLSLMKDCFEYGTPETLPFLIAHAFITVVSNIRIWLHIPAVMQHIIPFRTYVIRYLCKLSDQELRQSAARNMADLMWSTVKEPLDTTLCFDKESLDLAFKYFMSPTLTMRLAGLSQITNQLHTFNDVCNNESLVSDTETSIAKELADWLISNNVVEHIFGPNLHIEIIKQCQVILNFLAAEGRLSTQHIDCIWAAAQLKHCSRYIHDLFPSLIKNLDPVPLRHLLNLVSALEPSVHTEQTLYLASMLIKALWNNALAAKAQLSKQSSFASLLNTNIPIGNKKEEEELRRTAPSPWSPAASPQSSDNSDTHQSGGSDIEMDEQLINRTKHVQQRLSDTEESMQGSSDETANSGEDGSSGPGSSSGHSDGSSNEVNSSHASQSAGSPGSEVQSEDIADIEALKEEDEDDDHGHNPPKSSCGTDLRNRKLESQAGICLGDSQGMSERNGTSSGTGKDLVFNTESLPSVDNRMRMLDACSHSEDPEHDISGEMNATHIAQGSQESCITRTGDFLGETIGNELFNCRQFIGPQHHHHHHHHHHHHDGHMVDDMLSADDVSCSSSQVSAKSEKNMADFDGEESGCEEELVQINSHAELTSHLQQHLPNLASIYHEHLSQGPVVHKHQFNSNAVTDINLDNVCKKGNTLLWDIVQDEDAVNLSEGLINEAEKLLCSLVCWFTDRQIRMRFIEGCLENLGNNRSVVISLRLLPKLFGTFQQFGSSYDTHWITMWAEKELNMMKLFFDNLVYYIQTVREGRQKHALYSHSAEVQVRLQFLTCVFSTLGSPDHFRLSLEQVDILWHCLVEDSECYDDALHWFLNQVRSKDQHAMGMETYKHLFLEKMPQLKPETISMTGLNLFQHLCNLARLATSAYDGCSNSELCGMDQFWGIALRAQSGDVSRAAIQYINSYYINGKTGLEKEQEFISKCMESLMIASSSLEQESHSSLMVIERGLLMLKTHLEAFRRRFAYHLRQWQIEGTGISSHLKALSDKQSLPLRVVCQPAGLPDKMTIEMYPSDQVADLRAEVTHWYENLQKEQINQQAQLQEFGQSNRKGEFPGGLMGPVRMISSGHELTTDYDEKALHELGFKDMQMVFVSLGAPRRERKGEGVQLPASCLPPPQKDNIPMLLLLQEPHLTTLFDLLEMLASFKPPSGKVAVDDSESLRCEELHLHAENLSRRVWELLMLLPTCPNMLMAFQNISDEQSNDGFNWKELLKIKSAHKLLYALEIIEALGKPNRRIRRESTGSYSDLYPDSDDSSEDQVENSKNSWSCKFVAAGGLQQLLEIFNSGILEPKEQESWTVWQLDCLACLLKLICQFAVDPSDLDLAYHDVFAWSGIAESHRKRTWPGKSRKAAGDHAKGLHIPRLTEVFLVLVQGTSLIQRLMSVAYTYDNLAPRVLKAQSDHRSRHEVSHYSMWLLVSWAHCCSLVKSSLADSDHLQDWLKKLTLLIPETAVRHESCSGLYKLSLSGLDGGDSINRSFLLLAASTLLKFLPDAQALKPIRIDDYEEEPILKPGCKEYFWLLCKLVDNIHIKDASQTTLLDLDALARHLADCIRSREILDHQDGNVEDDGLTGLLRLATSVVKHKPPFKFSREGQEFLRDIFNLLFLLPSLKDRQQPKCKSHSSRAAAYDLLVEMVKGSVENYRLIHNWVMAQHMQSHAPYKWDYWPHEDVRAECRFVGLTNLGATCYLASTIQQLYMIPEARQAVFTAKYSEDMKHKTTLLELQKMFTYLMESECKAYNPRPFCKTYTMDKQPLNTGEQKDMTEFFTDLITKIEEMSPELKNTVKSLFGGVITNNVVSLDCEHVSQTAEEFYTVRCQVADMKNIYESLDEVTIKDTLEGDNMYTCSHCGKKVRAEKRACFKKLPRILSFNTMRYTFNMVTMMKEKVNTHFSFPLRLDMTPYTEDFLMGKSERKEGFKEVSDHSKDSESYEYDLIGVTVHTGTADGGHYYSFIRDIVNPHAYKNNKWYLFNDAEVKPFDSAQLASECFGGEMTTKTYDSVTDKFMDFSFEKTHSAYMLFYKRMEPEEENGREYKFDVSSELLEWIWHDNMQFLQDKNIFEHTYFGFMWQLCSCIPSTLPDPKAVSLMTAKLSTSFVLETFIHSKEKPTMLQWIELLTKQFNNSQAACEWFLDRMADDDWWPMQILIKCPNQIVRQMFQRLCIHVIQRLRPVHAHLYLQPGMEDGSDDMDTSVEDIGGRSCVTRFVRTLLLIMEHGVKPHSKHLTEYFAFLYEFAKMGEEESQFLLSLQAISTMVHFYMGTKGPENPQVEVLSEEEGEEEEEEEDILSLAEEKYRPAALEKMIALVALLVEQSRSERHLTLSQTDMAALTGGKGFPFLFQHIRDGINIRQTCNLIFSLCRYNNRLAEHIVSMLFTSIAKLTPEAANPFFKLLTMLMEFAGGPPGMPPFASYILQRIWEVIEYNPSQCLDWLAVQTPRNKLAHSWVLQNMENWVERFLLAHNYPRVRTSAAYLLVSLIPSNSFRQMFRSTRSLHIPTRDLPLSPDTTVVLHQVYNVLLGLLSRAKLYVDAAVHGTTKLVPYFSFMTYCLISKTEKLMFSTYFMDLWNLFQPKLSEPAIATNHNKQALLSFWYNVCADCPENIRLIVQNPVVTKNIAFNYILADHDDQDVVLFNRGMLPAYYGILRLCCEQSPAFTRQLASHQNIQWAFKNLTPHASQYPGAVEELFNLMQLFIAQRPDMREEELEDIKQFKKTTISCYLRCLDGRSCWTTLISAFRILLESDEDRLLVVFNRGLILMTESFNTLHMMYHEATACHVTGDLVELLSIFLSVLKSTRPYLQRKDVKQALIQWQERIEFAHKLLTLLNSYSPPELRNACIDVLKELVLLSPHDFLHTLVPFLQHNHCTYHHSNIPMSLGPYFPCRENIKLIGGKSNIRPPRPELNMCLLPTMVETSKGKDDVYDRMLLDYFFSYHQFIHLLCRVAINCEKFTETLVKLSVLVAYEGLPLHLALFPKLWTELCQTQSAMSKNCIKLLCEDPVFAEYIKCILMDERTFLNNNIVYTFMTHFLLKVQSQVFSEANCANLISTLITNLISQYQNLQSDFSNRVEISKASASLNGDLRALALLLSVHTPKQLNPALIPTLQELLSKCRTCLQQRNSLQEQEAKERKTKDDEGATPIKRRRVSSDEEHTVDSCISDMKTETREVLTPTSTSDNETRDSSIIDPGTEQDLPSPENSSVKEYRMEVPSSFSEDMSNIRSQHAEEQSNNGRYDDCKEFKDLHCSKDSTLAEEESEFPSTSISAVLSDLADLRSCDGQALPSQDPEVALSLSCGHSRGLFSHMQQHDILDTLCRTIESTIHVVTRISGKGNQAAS

O=C(CCl)N1CCOCC1C1CC1 (stereo not given)
inactive: USP34 0.0844 | USP36 -0.0397 | USP38 0.0391 | USP39 0.265 | USP4 -0.101
